Compounds with a hit are over-represented: about 2.4% of the library has one in this group of screens.
M1 ag – human M1 muscarinic receptor agonists, primary screen, Fluo-8 calcium fluorescence, CHO-K1 cells, HTS; Muscarinic acetylcholine receptor M1 (Homo sapiens), P11229; CHO-K1 hM1, agonist mode; 0% DMSO, 100% acetylcholine EC100; activation, % at 3 µM; hit rate 0.33% among 360,000;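 active = activation above the run's mean compound activation plus 3 SD, cut at about 16% in these data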;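 also: peak over basal fluorescence ratio within a 140 s kinetic read after compound addition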
Target sequence (P11229 whole entry, looked up): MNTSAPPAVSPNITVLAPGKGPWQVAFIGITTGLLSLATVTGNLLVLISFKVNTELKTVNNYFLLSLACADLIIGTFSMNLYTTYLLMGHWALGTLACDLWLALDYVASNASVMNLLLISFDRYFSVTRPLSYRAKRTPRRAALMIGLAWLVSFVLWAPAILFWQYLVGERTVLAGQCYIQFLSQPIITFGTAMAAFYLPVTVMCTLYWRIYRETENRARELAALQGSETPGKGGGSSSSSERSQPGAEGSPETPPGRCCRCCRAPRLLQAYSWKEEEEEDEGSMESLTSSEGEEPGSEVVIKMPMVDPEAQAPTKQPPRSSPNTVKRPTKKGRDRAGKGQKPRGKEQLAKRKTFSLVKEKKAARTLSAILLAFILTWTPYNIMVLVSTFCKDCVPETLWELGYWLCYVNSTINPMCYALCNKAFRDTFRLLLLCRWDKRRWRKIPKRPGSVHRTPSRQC
CHRM1 PAM – human M1 muscarinic receptor positive allosteric modulators, primary screen, CHO-K1 cells, Fluo-8 calcium fluorescence, 1536-well; CHO-K1 hM1, ACh EC20; 0% = ACh EC20, 100% = maximal ACh; AID 588819, 2011; activation, % at 3 µM; hit rate 0.088% among 360,000; in the data active = activation above about 19%, passing the limit was not always enough
M1 PAM parental – nonselective calcium activators in parental CHO-K1 cells, primary screen, counter-screen for M1 PAM project, cell-based, Fluo-8 calcium fluorescence, full deck, 1536-well; activation, % at 3 µM; ATP EC20; 0% at ATP EC20, 100% at ATP max; AID 602247, 2012; hit rate 0.02% among 360,000;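 active = activation above the run cutoff, the mean activation of all test compounds plus 3 SD, cut at about 40% in these data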;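 also: peak over basal fluorescence ratio in a 140 s read after ATP addition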
CHRM1 antagonist – human M1 muscarinic receptor antagonists, primary screen, CHO-K1 cells, Fluo-8 calcium fluorescence, 1536-well; CHO-K1 hM1, ACh EC80 antagonist; inhibition, % at 3 µM; hit rate 1.3% among 360,000;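 active = percent inhibition above its own plate's cutoff, namely the mean of that plate's compound wells plus 3 SD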;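 also: peak over basal fluorescence ratio during 140 s after agonist addition; 0% = ACh EC80 plus DMSO and 100% = DMSO alone without agonist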
CHO-K1 Ca antag – nonselective inhibitor or artifact in parental CHO-K1 cells | hit rate 0.6% among 360,000 | inhibition, % at 3 µM | ATP-induced calcium, Fluo-8 fluorescence;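 active = inhibition above a per-plate cutoff, the plate's mean sample inhibition plus 3 SD, cut at about 24% in these data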;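 also: 0% = DMSO plus EC80 ATP and 100% = DMSO alone without ATP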
M1 ag parental – counter-screen for M1 agonists: effect in parental CHO-K1 cells; Fluo-8 calcium fluorescence; scaled to maximal ATP response, vehicle zero; activation, % at 3 µM; hit rate 0.48% among 360,000; in the data active = activation above about 15%;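 also: untransfected CHO-K1 host cells lacking M1 receptor as counterscreen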
The depositor's hits bear a star; . = not tested or not shown.

SMILES	M1 ag	CHRM1 PAM	M1 PAM parental	CHRM1 antagonist	CHO-K1 Ca antag	M1 ag parental
O=C1CCC(=O)N1c1ccc(NC2CCN(Cc3ccccc3)CC2)c([N+](=O)[O-])c1	-8	-13	-15	13	2	0
Cc1nn(Cc2ccc(Cl)c(Cl)c2)c(C)c1NC(=O)c1cc(CC(C)C)on1	-8	-21	8	29*	2	6
CCc1nc2ccc(C(=O)NCc3ccccc3OC)cn2c1N(CC)CCOC	-9	12	-5	-11	9	0
CCCCCCN1C[C@H](n2cc(-c3ccc(F)cc3)nn2)[C@@H](O)C[C@@H]1c1ccc(C)cc1	3	-10	13	19*	-9	1
COc1ccc(C(=O)OCC[N+]2(C)CCCCC2)cc1	-4	6	22	-7	-9	5
COc1ccc(S(=O)(=O)N2CCOCC2)cc1NC(=O)Cc1ccc(F)cc1	-1	10	15	-16	-18	1
COc1ccc(NS(=O)(=O)c2ccc(-c3coc(C)n3)cc2)cc1	9	15	9	-7	-11	6
CS(=O)(=O)N1CCN(CC2CC3C=CC2C3)CC1 (stereo not drawn)	45*	-21	13	13	-2	0
Cc1cc(C(=O)N/N=C2\CC(=O)CC(C)(C)C2)c2ccccc2n1	-7	1	-8	5	26*	0
O=C(NCCN1CCOCC1)c1ccc2c(c1)N(Cc1ccccc1)C(=O)CS2	-8	-21	6	30*	-10	0
CN(C)Cc1csc(NC(=O)Nc2ccccc2-c2ccccc2)n1	-8	-20	-8	28*	7	1
Cc1cc(/C=C2\SC(=S)NC2=O)c(C)n1-c1ccccc1	1	12	-24	-21	6	2
COc1ccc(NC(=O)COc2ccccc2)cc1Cl	-3	8	-10	-11	-4	1
C=Cn1cc[n+](CC(=O)c2ccc(-c3ccccc3)cc2)c1	-9	-7	10	-2	-5	0
CC(=O)NC(c1ccccc1)c1nc(-c2cccc(CO)c2)cs1 (stereo not drawn)	-2	-2	2	2	3	0
O=C(COc1ccccc1)N=C1SC2CS(=O)(=O)CC2N1c1ccc(F)cc1F (stereo not drawn)	-6	5	1	-6	-17	3
CN(C)Cc1ccccc1C(O)(c1ccccc1)c1ccccc1	-8	-23	3	30	-22	1
Cc1cc(OC(C)C(=O)NCCc2c[nH]c3ccccc23)c2c(C)cc(=O)oc2c1 (stereo not drawn)	-4	-5	6	-5	-5	3
CC1c2cc3c(cc2CCN1CC(=O)Nc1ccc(S(=O)(=O)N2CCCC2)cc1)OCCCO3 (stereo not drawn)	-13	-41	7	102*	-5	5
COc1cc(NC(=O)C/C(C)=N/NC(=O)C(=O)NCCO)c(OC)cc1Cl	-7	8	-15	-6	55*	0
CCOC(=O)C1CCCN(C(=O)c2ccc(CS(=O)(=O)c3ccc(C)cc3)o2)C1 (stereo not drawn)	56*	-31	13	30	-8	1
O=C(CN1CCN(Cc2ccccc2)CC1)Nc1cccc(C(F)(F)F)c1	-4	11	-8	-10	26*	0
Cc1ccc(C2C(C#N)=C(N)SC(N)=C2C#N)c(C)c1	20*	-3	-4	12	16	12
CCN(c1ccccc1)S(=O)(=O)c1ccc(C(=O)NC2CCN(Cc3ccccc3)CC2)cc1	7	-30	-25	66*	20	14
CCN(CC)CCn1c2ccccc2c2n[nH]c(=S)nc21	-10	-28	-4	36*	9	0
SMILES	M1 ag	CHRM1 PAM	M1 PAM parental	CHRM1 antagonist	CHO-K1 Ca antag	M1 ag parental
Cc1nnc(SCC(=O)N(CCC#N)c2ccc3c(c2)OCCO3)s1	-2	1	9	3	-14	1
O=C(CSCc1ccccc1Br)NNC(=S)NCc1ccco1	-1	-5	-5	18	0	2
CC(=O)N1CCc2cc(Br)cc(S(=O)(=O)N3CCCCCC3)c21	-1	0	6	-11	5	1
CN1CCC(=C2c3ccccc3Sc3ccccc32)CC1	-6	-26	7	100*	1	1
Cc1cc(Br)ccc1OCCOCCN1CCCC1	-8	-8	1	-4	1	1
CCc1ccc(N2CC(C(=O)Nc3ccc(S(=O)(=O)N4CCOCC4)cc3)CC2=O)cc1 (stereo not drawn)	-3	5	1	2	1	0
COCCCNC(=S)N1CCN(C(c2ccccc2)c2ccccc2)CC1	-5	-14	-11	19	-9	-1
CNC(C)C(=O)NC(C(=O)N1CCCC1C(=O)Nc1ccc2ncccc2c1)C(C)C (stereo not drawn)	2	32*	12	-17	-9	0
CC(=O)SCC[N+](C)(C)C	70*	-29	9	24	5	0
CN(CC(=O)NCC(=O)Nc1ccc(F)cc1)CC(=O)Nc1ccc(Cl)c(C(F)(F)F)c1	-1	0	3	8	-8	2
Cc1c(N=c2scc(-c3ccccc3)n2C)c(=O)n(-c2ccccc2)n1C	-6	-24	14	98*	-12	2
CCN(CC)CCC/C(=N\O)C(O)(c1ccccc1)c1ccccc1	-5	-22	11	95*	-14	1
Cc1cc(N2CCCC2)ccc1/C=C1\NC(=S)N(C)C1=O	23*	-13	-1	18	20	17*
CC(=O)c1cc2cccc(OC3(C)CCN(Cc4ccc(-c5ccccn5)cc4)C3)c2o1 (stereo not drawn)	-8	-26	13	35*	-3	5
CCOC(=O)C1CCCN(C(=O)CSc2nc(C)cc(C)n2)C1 (stereo not drawn)	38*	-5	10	8	-4	0
O=C(Nc1ccc(F)cc1F)NC1CCN(Cc2c(F)cccc2Cl)CC1	-6	-2	19	0	-13	4

Screens as filed in PubChem.
